Growth data for twelve molecules are collected here from PubChem BioAssay (NCI).

The panel holds about 83,000 compounds, 20% with a hit somewhere; the sample as a whole holds those more often.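 Method: cells in 96-well plates; compound added at one concentration; 48 h incubation; percent growth measured; values under 10 scored active.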 A number with no mark means an inactive call. Active and inactive are the calls of the source.

The experiment has as its system OVCAR-8 ovarian. The experiment in a line: NCI-60 one-dose screen, 48 h (100 = growth as untreated, 0 = no growth, -100 = all killed). The conditions noted are these: 10 µM unless noted.
Take `CC1(C)CC[C@]2(C(=O)N3CCOCC3)CC[C@]3(C)C(=CC[C@@H]4[C@@]5(C)C/C(=C/c6ccncc6)C(=O)C(C)(C)[C@@H]5CC[C@]43C)[C@@H]2C1`: the growth is 34%.

Consider `O=C(Nc1cccnc1Nc1ccc(Cl)cc1)c1cn(Cc2ccc(F)cc2)nn1`, for which the growth was 96.2%.

In the case of `C=C1C(=O)O[C@H]2[C@H]1CC/C(CNC(=O)c1cc3ccccc3[nH]1)=C\CC[C@@]1(C)O[C@@H]21`, the growth is -26.2% (active).

Turning to `C=CCN=C(N)SCCCCCCSC(N)=NCC=C`, the growth was 94.6%.

On to `CNC(=O)c1c(NC(=O)c2ccc(C(C)(C)C)cc2)sc2c(CN(C)C)c(O)ccc12`, for which the growth is 23.7%.

With `COc1ccc(C/C(C)=C(\c2ccc(O)cc2)c2ccc(OCCN3CCCC3)cc2)cc1`, the growth is 103%.

In the case of `S=c1ssnc1-c1cccs1`, the growth is 113%.

With `COc1cc(/C=C/c2cc(/C=C/c3ccc(O)c(OC)c3)n(C(=O)Nc3ccc(F)cc3)n2)ccc1O`, the growth was 0.475% (active).

As to `COc1cc2c3c(n(CCCCNCCCn4c5c(c6cc(OC)c(OC)cc6c4=O)C(=O)c4cc6c(cc4-5)OCO6)c(=O)c2cc1OC)-c1cc2c(cc1C3=O)OCO2`, the growth was 101%.

For `COc1cc(-c2cc(-c3ccc(Nc4ncnc5cc(Cl)ccc45)cc3)nc(N3CCN(C)CC3)n2)cc(OC)c1OC`, the growth was 35.1%.

`COc1cc(C(=O)/C=C/c2ccc(N3CCN(C)CC3)cc2)cc(OC)c1OC`: the growth was 98%.

As to `Cc1ccc2[nH]c(=O)c3c(c2c1)OC(N)=C(C#N)C31C(=O)c2cccc3cccc1c23` (configuration not stated), the growth is 103%.
